Measurements taken from ChEMBL document CHEMBL4513149, “CO-ADD screening of MMV (CH) - MMV compounds” (2021).
Measured potencies and affinities stand elsewhere.

Assays:
Klebsiella pneumoniae = settings: Concentration 20 uM; ASSAY_TEST Inhibition of Bacterial Growth; detection method Absorption (OD600); MEDIA CAMHB; plate type 384well; NBS; CORNING #3640; time 18 hr
Candida albicans = settings: 20 µM
Cryptococcus neoformans = settings: Concentration 20 uM; ASSAY_TEST Inhibition of Fungal Growth; detection method Resazurin; Absorption (OD600-OD570); plate type 384well; NBS; CORNING #3640

| Compound | Inhibition (Klebsiella pneumoniae) | Inhibition (Candida albicans) | Inhibition (Cryptococcus neoformans) |
| --- | --- | --- | --- |
| CNCCC(Oc1ccc(C(F)(F)F)cc1)c1ccccc1 (stereo not given) [FLUOXETINE] | 7.93% | 1.88% | 2.51% |
| CO[C@@H](C(=O)N1Cc2[nH]nc(NC(=O)c3ccc(N4CCN(C)CC4)cc3)c2C1)c1ccccc1 [DANUSERTIB] | 10.18% | 3.17% | -4% |
| CO[C@@H]1CN(c2ccc(C#CC3(O)CN4CCC3CC4)c(Cc3ccccc3)n2)C[C@H]1O (stereo not given in full) | 0.81% | 1.57% | 0.17% |
| Nc1c2c(nc3sc4c(c13)CCCC4)CCCC2 | 3.88% | 0.42% | -9.94% |
| CC(=O)Oc1ccccc1C(=O)Nc1ncc([N+](=O)[O-])s1 [NITAZOXANIDE] | 13.55% | 26.7% | 17.15% |
| Cc1nn(Cc2ccccc2)c(Cl)c1C(=O)NC1CCCCCC1 | 0.72% | 5.99% | -4.17% |
| Cc1cccc(C(=O)Nc2ccnc(N(C)C3CCN(CC(C)C)CC3)c2)c1 | 8.58% | 4.57% | -6.76% |
| CC1(C)OB(O)c2ccc(C3=NOC(c4cc(Cl)c(F)c(Cl)c4)(C(F)(F)F)C3)cc21 (stereo not given) | 23.09% | 3.03% | -7.16% |
| Cc1nn(C)c(C)c1NS(=O)(=O)c1c(Cl)cc(-c2ccnc(N3CCNCC3)c2)cc1Cl | 16.22% | 6.45% | -5.82% |
| Cc1cc(C2=NOC(c3cc(Cl)c(F)c(Cl)c3)(C(F)(F)F)C2)ccc1C(=O)NCc1ccc2c(c1)C(C)(C)OB2O (stereo not given) | 14.68% | 4.25% | -8.68% |
